Test results from PubChem BioAssay AID1159580 (chemical genetic matrix, 2015).
“And” between values parts separate entries of the source, which are not always exact repeats. Equal values may be shown once. The campaign covered roughly 5,500 compounds. About 2,000 (36%) were called active. About 18% were inconclusive and are not listed. Rule as the data show it: active = normalized growth mostly below about 0.91 (no sharp cut-off); inconclusive = no clear call, values can overlap the other calls; inactive = mostly above about 0.92. The list shows a part of the results.

Assay: chemical genetic growth profiling, strain panel (AID 1159580);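 also: tested at 20 µM; growth read once vehicle control cultures reached saturation at 30 °C; 1 = growth at the plate median or of vehicle wells; lower values mean less growth of the strain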
Settings: S. cerevisiae deletion strains, growth OD

Measured: normalized growth

C=Cc1c2[nH]c(c1C)C=c1[nH]c(c(C)c1C=C)=CC1N=C(C=c3[nH]c(c(C)c3CCC(=O)O)=C2)C(CCC(=O)O)=C1C (configuration not stated)
inactive: locus YAL013W, strain DEP1, hits give low values 0.975 | locus YAL021C, strain ccr4, hits give low values 0.954 | locus YAL026C, strain drs2, hits give low values 1.02 | locus YAL030W, strain snc1, hits give low values 1.03 | locus YBL061C, strain skt5, hits give low values 1.02 | locus YBR009C, strain hhf1, hits give low values 1.02 | locus YBR021W, strain FUR4, hits give low values 1.01 | locus YBR023C, strain chs3, hits give low values 1.01 | locus YBR171W, strain sec66, hits give low values 1.08 | locus YBR229C, strain ROT2, hits give low values 0.961 | locus YBR231C, strain swc5, hits give low values 1.02 | locus YBR279W, strain paf1, hits give low values 1.01 | locus YCL011C, strain gbp2, hits give low values 1.05 | locus YCL016C, strain dcc1, hits give low values 1 | locus YCL029C, strain bik1, hits give low values 0.979 | locus YCL061C, strain MRC1, hits give low values 1.03 | locus YCL069W, strain vba3, hits give low values 1.02 | locus YCR088W, strain abp1, hits give low values 1.04 | locus YDL005C, strain med2, hits give low values 1.01 | locus YDL035C, strain GPR1, hits give low values 0.975 | locus YDL040C, strain nat1, hits give low values 0.993 | locus YDL074C, strain BRE1, hits give low values 0.988 | locus YDL101C, strain DUN1, hits give low values 0.981 | locus YDL134C, strain PPH21, hits give low values 0.988 | locus YDL185W, strain tfp1, hits give low values 0.983 | locus YDL192W, strain arf1, hits give low values 0.976 | locus YDR001C, strain nth1, hits give low values 1.03 | locus YDR069C, strain doa4, hits give low values 1.06 | locus YDR101C, strain arx1, hits give low values 0.987 | locus YDR137W, strain rgp1, hits give low values 1 | locus YDR150W, strain NUM1, hits give low values 0.973 | locus YDR159W, strain sac3, hits give low values 1.03 | locus YDR162C, strain NBP2, hits give low values 0.96 | locus YDR195W, strain ref2 1.03 | locus YDR297W, strain sur2, hits give low values 1.01 | locus YDR318W, strain mcm21, hits give low values 0.989 | locus YDR334W, strain swr1, hits give low values 1.04 | locus YDR335W, strain msn5, hits give low values 1.01 | locus YDR388W, hits give low values 0.999 | locus YDR392W, strain spt3, hits give low values 0.909 | locus YDR502C, strain sam2, hits give low values 0.952 | locus YEL003W, strain gim4, hits give low values 1.05 | locus YEL037C, strain rad23, hits give low values 1.02 | locus YEL061C, strain CIN8 (second series), hits give low values 1.02 | locus YEL061C, strain CIN8, hits give low values 0.986 | locus YER015W, strain faa2, hits give low values 1.04 | locus YER016W, strain bim1, hits give low values 1.02 | locus YER110C, hits give low values 0.972 | locus YER111C, strain swi4, hits give low values 1.03 | locus YER155C, strain BEM2 (second series), hits give low values 1.07 | locus YER155C, strain BEM2, hits give low values 1 | locus YER167W, strain BCK2, hits give low values 0.982 | locus YFR010W, strain ubp6, hits give low values 1.04 | locus YGL078C, strain dbp3, hits give low values 1.02 | locus YGL086W, strain mad1, hits give low values 0.938 | locus YGL167C, strain pmr1, hits give low values 1.02 | locus YGL173C, strain kem1, hits give low values 1.02 | locus YGL227W, strain vid30, hits give low values 1.05 | locus YGL240W, strain doc1, hits give low values 0.977 | locus YGL248W, strain PDE1, hits give low values 0.995 | locus YGL253W, strain hxk2, hits give low values 0.988 | locus YGR078C, strain PAC10, hits give low values 0.994 | locus YGR135W, strain pre9, hits give low values 0.961 | locus YGR229C, strain SMI1, hits give low values 0.923 | locus YGR252W, strain gcn5, hits give low values 1.05 | locus YHR013C, strain ard1, hits give low values 0.975 | locus YHR027C, strain rpn1, hits give low values 1.06 | locus YHR030C, strain SLT2, hits give low values 1 and 1.03 | locus YHR079C, strain IRE1 (second series), hits give low values 0.99 | locus YHR079C, strain IRE1, hits give low values 1.07 | locus YHR094C, strain hxt1, hits give low values 0.996 | locus YHR129C, strain ARP1, hits give low values 0.995 | locus YHR142W, strain chs7, hits give low values 0.975 | locus YHR200W, strain rpn10, hits give low values 0.97 | locus YIL066C, strain RNR3, hits give low values 0.982 | locus YIL073C, strain SPO22, hits give low values 1.01 | locus YIL125W, strain kgd1, hits give low values 1.02 | locus YIR030C, strain dcg1, hits give low values 0.986 | locus YJL092W, strain hpr5, hits give low values 1.02 | locus YJL095W, strain BCK1 (second series), hits give low values 1.02 | locus YJL095W, strain BCK1, hits give low values 1.02 and 1.01 | locus YJL115W, strain asf1, hits give low values 1.02 | locus YJL129C, strain trk1, hits give low values 1.04 | locus YJL134W, strain LCB3, hits give low values 0.988 | locus YJL154C, strain vps35, hits give low values 1.02 | locus YJL164C, strain tpk1, hits give low values 0.968 | locus YJL166W, strain qcr8, hits give low values 0.945 | locus YJL168C, strain set2, hits give low values 0.996 | locus YJL187C, strain SWE1 (second series), hits give low values 1 | locus YJL187C, strain SWE1, hits give low values 1 | locus YJR043C, strain POL32, hits give low values 0.962 | locus YJR066W, strain TOR1, hits give low values 0.995
